According to PubChem BioAssay AID686978 (National Center for Advancing Translational Sciences (NCATS), 2013):
The campaign covered roughly 420,000 compounds. About 64,000 (15%) were called active. Another 27% or so got no clear call; they are omitted. Calls come from the whole dose curve; as a rule, active = well fitted inhibition curve with a large enough effect; inconclusive = small, poorly fitted or top-dose-only effect; inactive = flat fitted curve, though single readings scatter. The list is a sample of the results. Entries that show only a call come without a potency.
Potency is the fitted concentration of half-maximal effect.

Test: qHTS for Inhibitors of human tyrosyl-DNA phosphodiesterase 1 (TDP1): qHTS in cells in absence of CPT; note: nearly all actives have a fitted effect of over 55% in size
Conditions: DT40 Tdp1-/- hTDP1 cells, no CPT, ATP luminescence, 48 h; activity change, negative = growth inhibition: at 46.2 µM (top of the series)
In short: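 Seeded 400 DT40-hTDP1 cells/well (vehicle DMSO, no 20 nM CPT); pinned compounds; ≥48 hr at 37 °C; CellTiter-Glo luminescence as viability measure.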
For `Cc1cccc(NC(=S)N2CCC(O)CC2)c1C`, the Potency was “inactive”. In the case of `CC(C)c1cc(C(=O)N/N=C/C(Br)=C/c2ccccc2)n[nH]1`, the Potency is reported as 2.59 µM (active). In the case of `COc1ccc(NC(=O)C2=NNC(=O)CC2)cc1S(=O)(=O)N1CCCCC1`, the Potency is reported as “inactive”. With `COc1ccc(-c2nnc(SCc3cccnc3)o2)cc1` the Potency was “inactive”. For `Cc1cc(NC(=O)CN2CCC(O)(c3cccc(F)c3)CC2)no1`, the Potency was “inactive”. In the case of `COc1ccc(O)c(C(=O)c2cnc3onc(C(C)C)c3c2)c1`, the Potency is reported as “inactive”. In the case of `CNC(=S)NNC(=O)c1oc2nc(-c3ccccc3)cc(-c3ccco3)c2c1N`, the Potency is reported as “inactive”. With `CCOC(=O)N1CCN(C(=O)C2CCN(c3ncnc4c3sc3cccc(F)c34)CC2)CC1` the Potency was 5.8 µM (active). In the case of `O=C(c1ccc(Cl)c(Cl)c1)N1CCCC1`, the Potency is reported as “inactive”. For `CCOC(=O)C1CCN(C(=O)Cn2cc(C#N)c3ccccc32)CC1`, the Potency was “inactive”. For `O=C(CNCc1ccco1)Nc1cc(S(=O)(=O)N2CCOCC2)ccc1N1CCCC1`, the Potency was “inactive”. With `CC(C)c1nnc(NC(=O)COC(=O)/C=C/c2ccc([N+](=O)[O-])cc2)s1` the Potency was “inactive”. With `CC1CCCCC1NCC(=O)Nc1ccccc1C(=O)Nc1ccccc1` (stereo not given) the Potency was 14.6 µM (active). For `CC(/C=C/C1(O)C(C)CC(=O)CC1(C)C)OC1OC(CO)C(O)C(O)C1O` (stereo not given), the Potency was “inactive”. With `Cc1ccc(CNCc2ccc3c(c2)OCO3)c(C)c1` the Potency was “inactive”. For `COc1ccccc1NC(=O)C1=C(C)Nc2ncnn2C1c1sccc1C` (stereo not given), the Potency was “inactive”. For `O=C(CCCn1c(=O)[nH]c2cc(Cl)ccc2c1=O)NCCN1CCN(c2ccccc2)CC1`, the Potency was 23.1 µM (active). With `CCNS(=O)(=O)c1cc(-c2nnc(Nc3cccc(C(F)(F)F)c3)c3ccccc23)ccc1C` the Potency was 5.8 µM (active). In the case of `O=C(Cc1ccc(Cl)c(Cl)c1)Nc1ccc(SC(F)F)cc1`, the Potency is reported as “inactive”. With `O=C(CC(c1ccccc1)c1ccccc1)NCC(O)c1ccc([N+](=O)[O-])cc1` (stereo not given) the Potency was “inactive”. In the case of `NS(=O)(=O)c1ccccc1NC(=O)c1c(O)c2ccccc2[nH]c1=O`, the Potency is reported as “inactive”. For `COC(=O)C1C(=O)CC(C)(O)C(C(=O)OC)C1c1ccc2c(c1)OCO2` (stereo not given), the Potency was “inactive”. With `O=C(CCNC(=O)c1ccc(Br)cc1)Nc1cccc(S(=O)(=O)N2CCCCC2)c1` the Potency was 18.4 µM (active). In the case of `COc1cccc(-c2ccc(SCC(=O)N3CCN(c4ccccc4)CC3)nn2)c1`, the Potency is reported as 16.4 µM (active). In the case of `O=C(NCc1ccco1)c1nc2ncccn2n1`, the Potency is reported as “inactive”. With `COc1ccccc1/C=N/Nc1nc(C)c(C(C)=O)s1` the Potency was “inactive”. In the case of `O=C1c2ccccc2C(=O)N1CCC(O)C[N+](=O)[O-]` (stereo not given), the Potency is reported as “inactive”. With `Cc1ccc(CNC(=O)C2CC(=O)N(C3CCCCCCC3)C2)cc1` (stereo not given) the Potency was “inactive”. For `Cc1ccc(-c2csc(NC(=O)Cc3cccs3)n2)cc1C`, the Potency was “inactive”. For `Cc1ccc(C(=O)NNC(=O)c2ccncc2)cc1S(=O)(=O)N1CCCCC1`, the Potency was “inactive”.
